From PubChem BioAssay
NS1 function inh: qHTS Assay for Inhibitors of Influenza NS1 Protein Function; actives 0.4% (n = 270,000); Potency, µM (doses to about 46.1 µM), for the others: top-dose activity, positive = more growth; AID 2326, 2010; further: potency means the concentration at half of the fitted maximal effect; actives are rising curves; nearly all actives have a fitted effect of over 50% in size
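Read-out: OD600 growth recovery of NS1-expressing budding yeast. Cells grown overnight at 30C in -URA glucose medium, washed, resuspended and diluted 1:100 in 2% galactose assay medium, pH 6.0. Same strain lacking NS1 served as positive control.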
SARS PLP yeast: qHTS of Yeast-based Assay for SARS-CoV PLP; AID 485353, 2010; S. cerevisiae expressing SARS-CoV PLpro, growth rescue; Potency, µM (top dose mostly 32.9 µM), for inactives: top-dose activity, positive = growth rescue, actives largely listed as activators; actives 0.19% (n = 330,000); further: potency means the concentration at half of the fitted maximal effect; 0% is about no effect; nearly all actives have a fitted effect of over 55% in size
CHX counter: Cycloheximide Counterscreen for Small Molecule Inhibitors of Shiga Toxin | max response, % | cell reporter, cycloheximide protein synthesis inhibition counterscreen | actives 12% (n = 300,000) | AID 2314, 2010; in the data active means max response mostly above about 13%, no sharp cut-off; inactive means mostly below about 14%; further: read at 38.3 µM for the half of the compounds with a filed dose; 0% is about no effect
LmPK inh: qHTS Assay for Inhibitors of Leishmania Mexicana Pyruvate Kinase (LmPK); purified LmPK, Kinase-Glo ATP luminescence, 1 h; Potency, µM (doses to about 57.5 µM), for the others: top-dose activity change, negative = inhibition, usual class: inhibitors; actives 0.37% (n = 290,000); active means well fitted curve in the direction sought with a large enough effect; inconclusive means small, poorly fitted or top-dose-only effect, or another doubt; inactive means no such curve, though single readings can be large; an effect the other way counts as inactive or inconclusive; further: potency means the concentration at half of the fitted maximal effect; on the % scale 0 is the no-effect control and ±100 the full control effect
Target sequence (Q27686 whole entry, looked up): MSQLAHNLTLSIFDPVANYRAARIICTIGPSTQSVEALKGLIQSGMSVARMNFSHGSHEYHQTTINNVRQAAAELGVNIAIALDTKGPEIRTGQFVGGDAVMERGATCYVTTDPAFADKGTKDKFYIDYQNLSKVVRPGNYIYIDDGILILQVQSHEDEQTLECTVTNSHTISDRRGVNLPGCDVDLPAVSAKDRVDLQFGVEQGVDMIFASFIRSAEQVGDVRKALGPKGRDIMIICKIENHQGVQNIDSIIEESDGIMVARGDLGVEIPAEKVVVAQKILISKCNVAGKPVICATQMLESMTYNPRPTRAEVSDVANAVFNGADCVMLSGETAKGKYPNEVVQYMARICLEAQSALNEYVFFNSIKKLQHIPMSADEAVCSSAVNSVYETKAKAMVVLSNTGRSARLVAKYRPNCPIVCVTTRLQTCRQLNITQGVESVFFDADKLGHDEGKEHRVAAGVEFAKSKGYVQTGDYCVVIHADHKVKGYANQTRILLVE
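Purified LmPK (0.1 nM) converted ADP (0.1 mM) to ATP with PEP (0.5 mM) in imidazole buffer pH 7.2 with KCl and MgCl2, 1 h at room temperature. ATP was read by Kinase-Glo luminescence; data normalized to uninhibited and no-enzyme controls.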
Shiga toxin inh: A qHTS for Small Molecule Inhibitors of Shiga Toxin; Vero cells, Shiga toxin protein synthesis inhibition reporter; inhibition, % at 38.7 µM; actives 9.2% (n = 290,000); AID 2315, 2010; in the data active means inhibition mostly above about 28%, no sharp cut-off; inactive means mostly below about 43%; further: 0% is about no effect
Tb PYK inh: qHTS of Trypanosoma Brucei Inhibitors; actives 0.12% (n = 410,000); pyruvate kinase (Trypanosoma brucei), Q57TT1; Potency, µM (series often up to 76.8 µM), inactives show top-dose activity, negative = inhibition, usual class: inhibitors; TbPYK enzyme, Kinase-Glo Plus ATP luminescence, 45 min; AID 624173, 2012; active means well fitted curve in the direction sought with a large enough effect; inconclusive means small, poorly fitted or top-dose-only effect, or another doubt; inactive means no such curve, though single readings can be large; an effect the other way counts as inactive or inconclusive; further: potency means the concentration at half of the fitted maximal effect; on the % scale 0 is the no-effect control and ±100 the full control effect; nearly all actives have a fitted effect of over 50% in size
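Glycolytic pyruvate kinase of T. brucei was incubated with substrate, test compound and 130 uM ADP for 45 minutes at room temperature. Luminescent Kinase-Glo Plus signal was measured after 10 minutes.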
The depositor's hits bear a star; u = inconclusive; x = no result shown; + = active, no number; [ ] = another dose, or the depositor's remark. This is one part of a sample in which hits are shown more often than they occur. Unless noted, the call rests on the fitted dose curve.

SMILES	NS1 function inh	SARS PLP yeast	CHX counter	LmPK inh	Shiga toxin inh	Tb PYK inh
CCc1nc2c(OCc3ccc(F)cc3)cccn2c1N(C)C(=O)CC(C)C	x	x	x	x	x	0.9%
COc1cccc(CNc2nc3ccccc3n2C)c1O	-13.9%	-3.0%	35.4*	1.4%	x	-5.5%
O=C(CCc1ccccc1)NNC(=O)C12CC3CC(CC(C3)C1)C2	5.7%	2.7%	20.7*	1.2%	45.3	-3.6%
COc1ccc(/C=C2\OC(=S)N(C)C2=O)cc1	-20.1%	-66.0%	10.8*	3.8%	23.3	-1.7%
O=C(/C=C/c1ccc(Br)cc1)NCc1cccs1	-11.4%	-10.4%	50.3*	2.0%	112.1*	3.1%
O=C(c1cc(-c2cccc(Cl)c2)on1)N1CCN(c2ccc(F)cc2)CC1	5.1%	0.5%	-2.9	-5.0%	-18.9	5.0%
Nc1cccc2c1C(=O)N(C(=O)/C=C/c1cccc(F)c1)C2=O	x	-2.1%	34.3*	-9.5%	140.1*	-9.7%
C=CCn1c(C)cc(C(=O)COc2nncc3ccccc23)c1C	8.5%	5.1%	68.9*	14.6%	159.0*	-5.7%
COc1ccc(/C=C/c2nc3ccccc3n2Cc2ccc(OC)c(OC)c2)cc1	-6.9%	0.5%	70.4*	-23.3%	57.1*	-5.2%
CC(C)c1ccc(NC(=O)NCc2ccc(F)cc2)cc1	-2.7%	0.4%	10.3	0.3%	37.6	-1.0%
Cc1ccccc1NC(=S)NNC(=O)c1ccoc1C	0.5%	0.4%	34.7	u	48.3*	-3.1%
O=C(Nc1ccc2c(c1)OCO2)c1cc(-c2cccnc2)nc2ccccc12	3.3%	-1.8%	16.0*	-0.8%	71.4	-4.5%
Cc1nc2ncccn2c1-c1csc(Nc2ccccc2)n1	-26.0%	9.2%	13.3	0.8%	21.5	5.5%
CCOC(=O)c1noc2nc(C)n(CC(=O)Nc3ccc(Br)cc3C)c(=O)c12	x	x	x	x	x	2.6%
Cc1ccc(CC(=O)O/N=C(\N)c2ccccn2)cc1	-9.1%	-7.2%	81.9*	-3.4%	83.7*	-4.8%
Cc1cccc(CSc2nc3c(cc2C#N)CCC3)c1	4.4%	3.3%	-3.5	4.1%	-2.4	0.0%
COc1ccc(N2CCN(CCCn3cnc4c(OC)ncnc43)CC2)cc1	x	x	x	x	x	-6.4%
CC(C)OC(=O)c1c(NC(=O)c2cc3nc(-c4ccccc4)cc(C(F)(F)F)n3n2)sc2c1CCCC2	x	x	x	x	x	1.7%
O=C(Nc1ccncc1)Nc1cccc(Cl)c1Cl	-8.6%	2.1%	30.8	3.1%	23.1	4.6%
CC(=O)O/N=C(\N)c1ccc(-c2csnn2)cc1	-2.5%	-1.4%	33.8*	1.1%	64.7*	-1.5%
Nc1cc(-c2ccc(Cl)cc2)nn1-c1ccccc1	x	-2.1%	42.9*	-5.0%	72.4*	1.8%
O=C1C(=Cc2ccc(Br)o2)C(=O)c2ccccc21	17.7%	4.6%	30.4*	-25.5%	-3.0	-12.2%
COC(=O)c1c(NC(=O)c2cc(=O)c3cc(C)cc(C)c3o2)sc2c1CCC2	x	x	x	x	x	-2.0%
COc1ccc(/C=C/c2cc(C(F)(F)F)on2)cc1	4.1%	0.7%	40.1*	1.5%	63.8*	-3.5%
COC(=O)c1ccc(OC)c(CN2CCCN(Cc3ccc(C)cc3)S2(=O)=O)c1	x	x	x	x	x	4.6%[15.4 µM]
SMILES	NS1 function inh	SARS PLP yeast	CHX counter	LmPK inh	Shiga toxin inh	Tb PYK inh
COc1ccc(CN(C)C(=O)c2ccccc2Sc2ccccc2C#N)c(OC)c1	11.1%	-5.5%	-2.6	-3.7%	-20.3	-4.3%
CC(C)Cn1c(/C=C/c2ccco2)nc2ccccc21	-31.5%	-27.5%	19.1*	-3.2%	33.3	-18.6%
CC(C)(C)c1ccc(C(=O)Nc2ccc(F)cc2)s1	6.5%	-3.4%	39.5*	-6.9%	70.7*	-9.1%
CCCCCn1cnc2sc(-c3ccccc3)cc2c1=O	-16.3%	-5.2%	47.3*	-8.0%	61.0*	3.0%
O=C(Nc1ccc([N+](=O)[O-])cc1)NN1CCCCCC1	x	x	x	x	x	-13.1%
N#CCSc1nnc(-c2sc3ccccc3c2Cl)o1	-12.8%	-8.6%	42.1*	0.5%	60.9	2.0%
CN(CC(=O)Nc1ccc(Cl)cc1)C(=O)c1cc(-c2cccs2)nn1-c1ccccc1	x	x	x	x	x	1.5%
CCc1ccc(S(=O)(=O)c2nnn3c2nc(NC(C)C)c2cc(Cl)ccc23)cc1	x	x	x	x	x	3.0%
COc1ccc(-c2oc(=O)c3cc(OC)c(OC)cc3c2-c2ccc3c(c2)OCO3)cc1	x	1.0%	x	x	x	-0.7%
COC(=O)c1cc(F)c(S(=O)(=O)N2CCN(S(=O)(=O)c3ccc4c(c3)OCCO4)CC2)cc1F	x	x	-9.0	x	-5.3	x
COc1ccc(-n2c(O)c(C=Nc3ccccc3)c3ccccc3c2=O)cc1	x	-0.1%	-9.1	1.7%	-13.1	-13.1%
COC(=O)Cn1c(C2CC(=O)N(c3c(C)cccc3C)C2)nc2ccccc21 (configuration not stated)	x	x	x	x	x	-0.8%
COC(=O)[C@@H]1CCCN1C(=O)CCc1nnc(CCC2CCCCC2)o1	-4.4%	0.3%	33.5*	-4.0%	73.7*	-6.4%
O=C1CC(c2cccs2)Sc2nc3ccccc3n21 (configuration not stated)	-42.7%	-15.2%	44.9*	-15.2%	106.2*	-11.3%
Cc1cccc(NC(=O)C2Cc3ccccc3O/C2=N\O)c1 (configuration not stated)	3.3%	-0.3%	27.1*	4.2%	63.0*	-9.7%
Cc1cc(/C=C(\C#N)C(=O)NCc2cccs2)c(C)[nH]1	-0.8%	0.9%	16.3*	2.4%	67.2	3.5%
COc1cccc(/C=N/NC(=O)CNC(=O)CCc2ccccc2)c1O	-2.8%	-0.5%	29.9*	-0.5%	66.4*	-1.7%
COc1ccc(NC(=O)c2ccco2)cc1NC(=O)COc1ccc(C)cc1C	x	x	x	x	x	-5.1%
CC(CC(=O)Nc1ccc2c(c1)c(=O)n(C)n2Cc1ccc(F)cc1)c1ccccc1 (configuration not stated)	x	x	x	x	x	-10.5%
Cc1ncc(CO)c(C=O)c1O	x	x	-4.7	x	-8.9	-3.8%
CCCn1cnc2cc(NCc3ccc(OC)cc3OC)ccc21	x	x	x	x	x	-18.0%
O=C(Nc1ccc2c(c1)OCO2)Nc1ccc(Cl)cc1Cl	-2.3%	1.2%	28.1*	2.0%	63.6*	x
S=C(NCc1cccnc1)Nc1ccc2c(c1)OCO2	-2.9%	-3.4%	26.9*	5.3%	41.0	-5.6%
NC(=O)Nc1ccc2c(c1)OCCO2	1.7%	4.6%	51.7*	4.5%	102.7*	0.3%
Fc1ccc(F)c(NC(=S)NCCc2ccccc2)c1	x	1.6%	30.0*	4.0%	95.8*	-2.2%
